Screening data deposited in PubChem by several laboratories.
JNK3 inh = JNK3 (human) kinase inhibition; hit rate 0.61% among 60,000; inhibition, % at 8 µM; purified JNK3 kinase activity, HTS; AID 746; in the data active = inhibition above about 17%;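 note: 0% = DMSO and 100% = reference inhibitor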
ROCK2 blocker = blocks human Rho kinase 2 activity; O75116; purified ROCK2, Kinase-Glo ATP depletion luminescence; inhibition, % at 6 µM; hit rate 0.35% among 60,000; AID 604;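 active = inhibition above the screen-wide mean inhibition plus 3 SD, cut at about 18% in these data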;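 note: plate controls were DMSO wells for no effect and Y-27632 control wells after no-enzyme background subtraction for full effect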
D1 mod = D1 dopamine receptor (human) allosteric modulation; P21728; HEK293 D1, CRE-luciferase, dopamine EC30 potentiation; actives deviate in either direction; B-score at 10 µM; hit rate 5.9% among 58,000; AID 641;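 active = luminescence count or its row- and column-corrected plate score outside the 99.7% band of the plate's sample wells, on either side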
DAT uptake mod = modulates human dopamine transporter uptake under cocaine. LLC-PK1 hDAT cells, [14C]-dopamine uptake with cocaine IC80; actives deviate in either direction. B-score at 10 µM. hit rate 1.3% among 110,000. AID 449768;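 active = Z score or B-score, a plate-position-corrected score, falls beyond the plate's 99.7% confidence bounds, in either direction; inactive = both scores lie inside the 99.7% bounds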;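 note: scored against the spread of the other compound wells on the same plate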
Target sequence (Q01959 whole entry, looked up): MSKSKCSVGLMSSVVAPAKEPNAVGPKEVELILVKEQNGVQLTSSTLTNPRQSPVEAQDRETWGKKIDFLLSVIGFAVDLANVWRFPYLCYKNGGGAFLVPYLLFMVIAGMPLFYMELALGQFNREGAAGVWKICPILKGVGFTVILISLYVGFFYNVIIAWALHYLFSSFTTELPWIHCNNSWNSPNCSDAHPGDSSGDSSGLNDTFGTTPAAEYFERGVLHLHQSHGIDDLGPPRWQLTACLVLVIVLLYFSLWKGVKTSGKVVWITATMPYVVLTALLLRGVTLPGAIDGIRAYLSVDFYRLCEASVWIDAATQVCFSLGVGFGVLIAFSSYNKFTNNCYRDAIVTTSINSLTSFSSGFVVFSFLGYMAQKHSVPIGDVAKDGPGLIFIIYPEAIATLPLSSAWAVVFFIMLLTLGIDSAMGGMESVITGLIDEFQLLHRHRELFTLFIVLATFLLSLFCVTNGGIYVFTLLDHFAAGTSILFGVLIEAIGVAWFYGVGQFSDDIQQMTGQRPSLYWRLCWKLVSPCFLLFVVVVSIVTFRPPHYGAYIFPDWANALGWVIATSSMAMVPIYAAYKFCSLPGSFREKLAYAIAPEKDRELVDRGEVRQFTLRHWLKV
PKA inh = blocks human protein kinase A activity | hit rate 0.1% among 65,000 | P17612 | inhibition, % at 6 µM | PKA Kemptide phosphorylation, Kinase-Glo ATP luminescence;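 active = inhibition above the screen-wide mean inhibition plus 3 SD, cut at about 21% in these data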
D1 PAM confirm = confirmation of human D1 dopamine receptor allosteric modulators; shares compounds with D1 mod; HEK293 D1 CRE-luciferase, dopamine EC30 potentiation; hits give high values; luminescence at 10 µM; hit rate 88% among 2,200; AID 642;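 active = luminescence in either of two replicates above the same-plate mean plus 3 SD of the low-dose dopamine control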
D1 ag no DA = activates D1 CRE-luciferase signal without dopamine present. shares compounds with D1 mod. AID 646. HEK293 D1 CRE-luciferase, luminescence, no dopamine; hits give high values. hit rate 0.8% among 1,900. luminescence at 10 µM; in the data active = luminescence above about 3900
Isoprot counter = alters isoproterenol CRE-luciferase response in HEK293 cells; calls only at 10 µM; hit rate 63% among 2,200; HEK293 D1 CRE-luciferase, isoproterenol EC30 counter-screen; shares compounds with D1 mod;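 active = luminescence in either replicate above plate mean of wells with a partly effective reference agonist dose plus 3 SD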;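 note: isoproterenol raises cAMP through native beta-adrenoceptor Gs so signal bypasses D1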
An asterisk follows results filed as active; i = inactive; · = not tested or not shown; + = active, no number. The entries come from a sample that favours hits as a whole.

SMILES | JNK3 inh | ROCK2 blocker | D1 mod | DAT uptake mod | PKA inh | D1 PAM confirm | D1 ag no DA | Isoprot counter
Clc1ccc(Cn2ncc3c(N4CCCC4)ncnc32)cc1 | 4 | 7 | 4.7* | 0.44 | 4 | 13228* | 1420 | +
CNC(=O)CCc1nc(-c2ccc(C(C)(C)C)cc2)no1 | 6 | 1 | · | -0.4 | 7 | · | · | ·
CCOC(=O)c1oc2cccc(O)c2c1CN1CCOCC1 | -1 | 6 | 5.8* | 0.004 | 6 | 7884* | 1544 | i
Cc1ccc(NC(=O)CSCC(=O)N2c3ccccc3CCc3ccccc32)cc1 | · | · | · | -0.014 | · | · | · | ·
O=C(c1cncc(Br)c1)N1CCc2ccccc2C1 | · | · | · | 0.73 | · | · | · | ·
CCOc1cc(-c2c(C#N)c(N)nc3c2CCCC3C)ccc1O (configuration not stated) | 0 | 6 | 5.5* | 2.4 | 8 | 8596* | 1588 | +
Nc1[nH]nc2nc(N3CCCC3)nc(-c3ccccc3)c12 | · | · | 15* | 0.52 | 26* | 18304* | 1740 | +
O=c1nc(-c2ccccc2)c2cc(Cl)ccc2[nH]1 | -2 | 1 | 6.7* | 0.013 | -6 | 9072* | · | +
CCc1cccc(Nc2cc(C)nc3ncnn23)c1 | 3 | 6 | 0.17 | · | 6 | · | · | ·
Cc1ccccc1CNc1ccc(C(CC(N)=O)NC(=O)c2ccccc2)cc1[N+](=O)[O-] (configuration not stated) | · | · | · | 0.072 | · | · | · | ·
COC(=O)CSc1nc2c(c(=O)[nH]c(=O)n2C)n1CCC(C)C | 2 | 4 | 5.2* | -1.1 | 12 | 12872* | 1692 | +
O=S(=O)(c1cc(Cl)ccc1Cl)N1CC2CCCN2c2ccc(C(F)(F)F)cc21 (configuration not stated) | · | · | · | 0.38 | · | · | · | ·
COc1ccc(C(=O)NCc2cn3ccsc3n2)cc1OC | 7 | 7 | 2.2 | 0.031 | 9 | · | · | ·
Cc1[nH]n(-c2ccccc2)c(=O)c1S(=O)(=O)c1ccccc1 | · | · | 4.1* | -1.1 | 8 | 11060* | 1692 | i
COc1ccc(NC(=O)c2sc(SC)nc2N)cc1 | -4 | 2 | 15* | 0.8 | 2 | 19600* | 1536 | +
CCN(CC(=O)NC1CCCCCC1)S(=O)(=O)c1ccccc1 | -2 | 0 | 6.7* | -0.023 | 6 | 4392 | 1572 | i
O=C(O)CCN=C1CCCc2ccccc2N1 | 0 | 2 | -0.45 | 1.9 | 3 | · | · | ·
CC12CC3CC(C)(C1)CC(C(=O)NC(=S)N1CCOCC1)(C3)C2 | · | · | · | -0.56 | · | · | · | ·
COc1ccc(-c2noc(CSc3nc4ccccc4c(=O)n3-c3ccc(C)cc3)n2)cc1 | · | · | · | -0.54 | · | · | · | ·
CCCCOc1ccc(-c2nnn(CC(=O)c3c[nH]c4ccccc34)n2)cc1 | · | · | · | 1.3 | · | · | · | ·
CCOC(=O)c1ccc(N2CN=C3SCC(=O)N3C2)cc1 | 0 | 0 | 3.1* | 0.74 | 2 | 5848* | 1596 | i
COC(=O)CSc1nnc(-c2ccco2)n1-c1ccc(C)cc1 | 2 | 7 | 15* | 1.5 | 4 | 17312* | 1612 | +
CCOC(=O)c1c(C)n(C)c2ccc(OCC(O)CN3CCCCCC3)cc12 (configuration not stated) | 3 | 3 | · | 1.5 | 5 | · | · | ·
O=C(OCCN1C(=O)c2ccccc2C1=O)c1cc(S(=O)(=O)N2CCOCC2)ccc1F | 7 | 2 | 12* | -0.6 | 2 | 9428* | 1532 | +
CCOC(=O)c1sc(NC(=O)CCn2nnc3ccccc32)c(C(=O)OCC)c1C | 0 | 7 | · | · | 7 | · | · | ·
Cc1ccc(CNc2oc(-c3cccs3)nc2C#N)cc1 | 5 | 5 | 18* | 0.27 | 8 | 22592* | 1632 | +
O=C(CSc1nc2ccccc2s1)N1c2ccccc2Sc2ccccc21 | · | · | · | 0.76 | · | · | · | ·
O=C(CCCCn1c(=O)c2ccccc2n(CC(=O)NC2CCCC2)c1=O)NC1CCCC1 | 4 | 1 | 4.4* | 0.97 | 0 | 4732 | 1368 | i
